Records with an inconclusive call do not appear. The source made the active and inactive calls. Calls follow the shape of the dose curve; as a rule, active = well fitted activation curve with a large enough effect in the signal ratio in the repeat runs (not every such curve was filed as active); inconclusive = weak or mixed curves; inactive = flat fitted curve, though single readings scatter; the % refers to the signal ratio. Numbered stars: 1 amine (or outer) side, 2 acyl side, 3 side chain; on linkers, the order of the positions; unused ones are H or OH. Bridge positions count the residues as written; N and C are the ends. Square brackets hold non-standard residues; d marks the D form. Peptide text beside a SMILES is read from it. I, II: the chains in the order shown. Actinocin(9to1) = Cc1c2oc3c(C)ccc(C(=O)[*:1])c3nc-2c(C(=O)[*:2])c(N)c1=O; NMeV = CN[C@H](C(=O)O)C(C)C; Sar = CNCC(=O)O
% is scaled to controls: 0 for no effect and ±100 for the full control effect; potency is read from the fitted curve at half-maximal effect.

The nature of the assay: p53 small molecule agonists, cell-based qHTS assay (AID 1963582). To be noted: HCT-116 p53RE-bla reporter, beta-lactamase FRET ratio, 16 h; series mostly up to 66 µM; activation: at the top concentration. The text has this: National Center for Advancing Translational Sciences [NCATS]
Division of Preclinical Innovation [DPI]
U.S. Environmental Protection Agency [EPA]
National Institutes of Environmental Health Sciences [NIEHS]
National Toxicology Program [NTP]
U.S. Food and Drug Administration [FDA]
p53, a tumor suppressor protein, is activated following cellular insult, including DNA damage and other cellular stresses. The activation of p53 regulates cell fate by inducing DNA repair, cell cycle arrest, apoptosis, or cellular senescence. The activation of p53, therefore, is a good indicator of DNA damage and other cellular stresses. […] The activation of the reporter gene under culture conditions can be detected by fluorescence intensity. This cell line was used to screen the Tox21 10K compound library in a 1536-well plate format and to identify agonists that activate the p53 signaling pathway.
Tox21 Assay Protocol Summary:
The p53RE-bla cells were dispensed at 4,000 cells/5 ul/well in 1536-well black wall/clear bottom plates using a Multidrop dispenser. After the assay plates were incubated at a 37 C/5% CO2 incubator for 5 hours, 23 nL of compounds dissolved in DMSO, positive controls or DMSO only was transferred to the assay plate by a pin tool. The plates were incubated at 37 C for 16 hours. After 1 uL of LiveBLAzerTM B/G FRET substrate was added using a Flying Reagent Dispenser, the plates were incubated at room temperature for 2 hours, and fluorescence intensity was measured by an Envision plate reader.
In the case of `O=C(O)CSCC(=O)NC1CCSC1=O` (stereo not given), the “activation” value is 0.402% [at 30.3 µM] (inactive). On the same count and under the same terms, under `NS(=O)(=O)c1ccc(N2CCCCS2(=O)=O)cc1` stands 1.61% [at 30.3 µM] (inactive); under `C=C(C)[C@@H]1CCC2=CC(=O)C[C@@H](C)[C@]2(C)C1`, -2.17% (inactive). Still for that read-out and setting: under `COc1cc(C(=S)N2CCOCC2)ccc1O` stands -0.164% [at 30.3 µM] (inactive); under `COc1cc(C=O)ccc1OC(=O)C(C)C`, 0.113% (inactive). `OCCOCCN1CCN(C2=Nc3ccccc3Sc3ccccc32)CC1`: the Potency entry is “inactive”. `CCC(=O)OCc1ccc(OC)cc1`: the “activation” value is 3.35% (inactive). Same read-out and setting: for `CCCCCCCCCCCCI` the value was -0.622% (inactive); for `Cc1ccc2ccccc2c1[N+](=O)[O-]`, 2.64% (inactive); for `CC(=N\O)/C(C)=N/O`, -3.78% (inactive).

As to `O=C[C@H](O)[C@H](O)[C@H](O)CO`, the “activation” value is 5.11% (inactive). As to `CC(C)[C@H]1CC[C@@H](C)CC1=O`, the “activation” value was 0.0068% (inactive). Take `CCCCN(CCO)CCO`: the “activation” value is -0.23% (inactive). Same read-out and setting: under `O=C(c1ccc(Cl)cc1)c1ccc(Cl)cc1` stands -0.276% (inactive); under `NC(=Nc1ccccc1)Nc1ccccc1`, -4.93% [at 30.3 µM] (inactive); under `CCCN1CCCC[C@H]1C(=O)Nc1c(C)cccc1C`, -3.33% [at 30.3 µM] (inactive).

With `CN1C(=O)CC(C)(c2ccccc2)C1=O` (stereo not given), the “activation” value was 0.252% [at 30.3 µM] (inactive). Turning to `O=C(O)c1ccc(CO)o1`, the “activation” value was 0.916% (inactive). For the compound `CCOCOCC`, the “activation” value was 2.83% (inactive).

As to `CCCCCCCOC(=O)c1ccccc1C(=O)OCCCCCCC`, the “activation” value is -5.57% (inactive). Consider `O=C(O)c1cc(C(=O)O)cc([N+](=O)[O-])c1`, for which the “activation” value was 0.243% (inactive).

Consider `CC(C)C(=O)c1ccccc1`, for which the “activation” value was -0.0793% (inactive). Regarding `NC1CCCCC1N` (stereo not given), the Potency entry was “inactive”. On to `c1ccc2c(c1)CCC2`, for which the “activation” value was 0.946% (inactive).

`O=S(=O)(O)c1cccc2ccccc12`: the “activation” value was 1.25% (inactive). Take `Cn1cnc2c(F)c(Nc3ccc(Br)cc3Cl)c(C(=O)NOCCO)cc21`: the “activation” value was 2.09% [at 30.3 µM] (inactive).

Take `CCCCCCCCOC(=O)CCCCCCCCC(=O)OCCCCCCCC`: the “activation” value was 0.0251% (inactive). For the compound `CCCCC(CC)COP(=O)(OCC(CC)CCCC)OCC(CC)CCCC` (stereo not given), the Potency result is “inactive”. The same measure, in the same setting: under `NC(=O)c1ccc([N+](=O)[O-])cc1Cl` stands “inactive”. `NC(=O)c1cccc([N+](=O)[O-])c1`: the “activation” value is -1.07% (inactive). As for `CCN(Cc1cccc(S(=O)(=O)O)c1)c1ccccc1`, the “activation” value is -1.74% (inactive). For the compound `COC(=O)c1ccccc1C(=O)c1ccc(OCCN2CCCCC2)cc1`, the “activation” value was 0.178% [at 30.3 µM] (inactive). On to `C=CCCCCCCCCCCC`, for which the activation is 0.37% [at 5.99 µM] (inactive). Take `C1CCC2OC2C1` (stereo not given): the “activation” value is -0.275% (inactive). On the same count and under the same terms, for `CO[C@@]1(NC(=O)CSC[C@@H](N)C(=O)O)C(=O)N2C(C(=O)O)=C(CSc3nnnn3C)CS[C@@H]21` the value was 5.98% [at 30.3 µM] (inactive). Turning to `CCCOCCO`, the Potency entry is “inactive”. On the same count and under the same terms, under `COCCCOc1ccnc(CS(=O)c2nc3ccccc3[nH]2)c1C` (stereo not given) stands “inactive”. For the compound `OCCN1CCN(CCCN2c3ccccc3C=Cc3ccccc32)CC1`, the “activation” value is -1.91% [at 30.3 µM] (inactive). With `CC(=O)C1(C)CC2=C(CCCC2(C)C)CC1C` (stereo not given), the Potency entry is “inactive”. In the case of `Cc1c2oc3c(C)ccc(C(=O)N[C@@H]4C(=O)N[C@H](C(C)C)C(=O)N5CCC[C@H]5C(=O)N(C)CC(=O)N(C)[C@@H](C(C)C)C(=O)O[C@@H]4C)c3nc-2c(C(=O)N[C@@H]2C(=O)N[C@H](C(C)C)C(=O)N3CCC[C@H]3C(=O)N(C)CC(=O)N(C)[C@@H](C(C)C)C(=O)O[C@@H]2C)c(N)c1=O` (I: T[dV]P[Sar][NMeV] / II: T[dV]P[Sar][NMeV]; ester I:1-I:C, II:1-II:C; linker I:N-II:N via Actinocin(9to1)), the Potency was 2.2 nM (active).

Source of the values: PubChem BioAssay (Tox21).
